Results from PubChem BioAssay AID1159580 (chemical genetic matrix, 2015).
The whole screen tested about 5,500 compounds, of which about 2,000 (36%) were called active. Another 18% or so got no clear call; they are omitted. Cut-off read from the data, not from the text of the source: active = normalized growth mostly below about 0.91 (no sharp cut-off); inconclusive = no clear call, values can overlap the other calls; inactive = mostly above about 0.92. Some of the results follow.

Assay: chemical genetic growth profiling, strain panel (AID 1159580);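 note: tested at 20 µM; growth read once vehicle control cultures reached saturation at 30 °C; 1 = growth at the plate median or of vehicle wells; lower values mean less growth of the strain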
Settings: growth OD

Measured: normalized growth

NC(=O)NO
inactive: S. cerevisiae deletion strains, locus YJR066W, strain TOR1, hits give low values 0.931 | S. cerevisiae deletion strains, locus YKL009W, strain mrt4, hits give low values 0.998 | S. cerevisiae deletion strains, locus YKL068W, hits give low values 0.997 | S. cerevisiae deletion strains, locus YKL085W, strain MDH1 (second series), hits give low values 0.989 | S. cerevisiae deletion strains, locus YKL085W, strain MDH1, hits give low values 0.989 | S. cerevisiae deletion strains, locus YKL160W, strain elf1, hits give low values 1.03 | S. cerevisiae deletion strains, locus YKL190W, strain CNB1, hits give low values 1.01 | S. cerevisiae deletion strains, locus YKR001C, strain vps1, hits give low values 0.992 | S. cerevisiae deletion strains, locus YKR026C, strain gcn3, hits give low values 1.02 | S. cerevisiae deletion strains, locus YKR091W, strain srl3, hits give low values 1.01 | S. cerevisiae deletion strains, locus YLL001W, strain dnm1, hits give low values 1.01 | S. cerevisiae deletion strains, locus YLL026W, hits give low values 1.02 | S. cerevisiae deletion strains, locus YLL041C, strain sdh2, hits give low values 1.02 | S. cerevisiae deletion strains, locus YLR027C, strain aat2, hits give low values 1.03 | S. cerevisiae deletion strains, locus YLR039C, strain RIC1, hits give low values 1 | S. cerevisiae deletion strains, locus YLR058C, strain SHM2, hits give low values 1.01 | S. cerevisiae deletion strains, locus YLR102C, strain apc9, hits give low values 1 | S. cerevisiae deletion strains, locus YLR113W, strain HOG1, hits give low values 0.951 | S. cerevisiae deletion strains, locus YLR221C, strain rsa3, hits give low values 1.01 | S. cerevisiae deletion strains, locus YLR258W, strain gsy2, hits give low values 1.02 | S. cerevisiae deletion strains, locus YLR262C, strain YPT6 (second series), hits give low values 1 | S. cerevisiae deletion strains, locus YLR262C, strain YPT6, hits give low values 0.993 | S. cerevisiae deletion strains, locus YLR268W, strain sec22, hits give low values 0.998 | S. cerevisiae deletion strains, locus YLR320W, strain mms22, hits give low values 1.02 | S. cerevisiae deletion strains, locus YLR330W, strain CHS5, hits give low values 1.01 | S. cerevisiae deletion strains, locus YLR342W, strain FKS1 (second series), hits give low values 1 | S. cerevisiae deletion strains, locus YLR342W, strain FKS1, hits give low values 1.02 | S. cerevisiae deletion strains, locus YLR357W, strain rsc2, hits give low values 0.994 | S. cerevisiae deletion strains, locus YLR370C, strain arc18, hits give low values 1.03 | S. cerevisiae deletion strains, locus YLR371W, strain rom2, hits give low values 0.997 | S. cerevisiae deletion strains, locus YLR384C, strain iki3, hits give low values 1.02 | S. cerevisiae deletion strains, locus YLR418C, strain cdc73, hits give low values 0.97 | S. cerevisiae deletion strains, locus YML016C, strain PPZ1, hits give low values 1 | S. cerevisiae deletion strains, locus YML032C, strain rad52, hits give low values 0.984 | S. cerevisiae deletion strains, locus YML120C, strain ndi1, hits give low values 0.997 | S. cerevisiae deletion strains, locus YML124C, strain tub3, hits give low values 0.993 | S. cerevisiae deletion strains, locus YMR058W, strain fet3, hits give low values 1.06 | S. cerevisiae deletion strains, locus YMR078C, strain ctf18, hits give low values 0.999 | S. cerevisiae deletion strains, locus YMR125W, strain sto1, hits give low values 1.02 | S. cerevisiae deletion strains, locus YMR129W, hits give low values 1.02 | S. cerevisiae deletion strains, locus YMR205C, strain PFK2, hits give low values 1.03 | S. cerevisiae deletion strains, locus YMR223W, strain ubp8, hits give low values 0.994 | S. cerevisiae deletion strains, locus YMR231W, strain pep5, hits give low values 1.03 | S. cerevisiae deletion strains, locus YMR263W, strain SAP30, hits give low values 1.01 | S. cerevisiae deletion strains, locus YMR307W, strain GAS1, hits give low values 1.03 | S. cerevisiae deletion strains, locus YNL067W, strain RPL9B, hits give low values 1 | S. cerevisiae deletion strains, locus YNL071W, strain lat1, hits give low values 1.02 | S. cerevisiae deletion strains, locus YNL128W, strain TEP1, hits give low values 1.02 | S. cerevisiae deletion strains, locus YNL153C, strain GIM3, hits give low values 0.994 | S. cerevisiae deletion strains, locus YNL183C, strain NPR1, hits give low values 0.945 | S. cerevisiae deletion strains, locus YNL209W, strain ssb2, hits give low values 1.02 | S. cerevisiae deletion strains, locus YNL224C, strain SQS1, hits give low values 0.99 | S. cerevisiae deletion strains, locus YNL233W, strain BNI4, hits give low values 1.01 | S. cerevisiae deletion strains, locus YNL248C, strain rpa49, hits give low values 1.03 | S. cerevisiae deletion strains, locus YNL250W, strain rad50, hits give low values 0.996 | S. cerevisiae deletion strains, locus YNL271C, strain bni1, hits give low values 0.999 | S. cerevisiae deletion strains, locus YNL298W, strain CLA4, hits give low values 0.997 | S. cerevisiae deletion strains, locus YNL307C, strain MCK1, hits give low values 1 | S. cerevisiae deletion strains, locus YNL322C, strain KRE1 (second series), hits give low values 1.03 | S. cerevisiae deletion strains, locus YNR049C, strain mso1, hits give low values 1.01 | S. cerevisiae deletion strains, locus YNR052C, strain pop2, hits give low values 1.01 | S. cerevisiae deletion strains, locus YOL006C, strain TOP1, hits give low values 0.967 | S. cerevisiae deletion strains, locus YOL012C, strain htz1 0.591 | S. cerevisiae deletion strains, locus YOL147C, strain pex11, hits give low values 1 | S. cerevisiae deletion strains, locus YOR001W, strain rrp6, hits give low values 1.01 | S. cerevisiae deletion strains, locus YOR061W, strain CKA2, hits give low values 1.01 | S. cerevisiae deletion strains, locus YOR069W, strain VPS5, hits give low values 1.01 | S. cerevisiae deletion strains, locus YOR070C, strain gyp1, hits give low values 1.02 | S. cerevisiae deletion strains, locus YOR080W, strain dia2, hits give low values 1.03 | S. cerevisiae deletion strains, locus YOR083W, strain WHI5 (second series), hits give low values 0.997 | S. cerevisiae deletion strains, locus YOR083W, strain WHI5, hits give low values 0.993 | S. cerevisiae deletion strains, locus YOR106W, strain vam3, hits give low values 1.02 | S. cerevisiae deletion strains, locus YOR136W, strain idh2, hits give low values 0.991 | S. cerevisiae deletion strains, locus YOR144C, strain elg1, hits give low values 0.998 | S. cerevisiae deletion strains, locus YOR184W, strain ser1, hits give low values 0.993 | S. cerevisiae deletion strains, locus YOR231W, strain MKK1, hits give low values 0.967 | S. cerevisiae deletion strains, locus YOR265W, strain rbl2, hits give low values 1.02 | S. cerevisiae deletion strains, locus YOR270C, strain vph1, hits give low values 1.05 | S. cerevisiae deletion strains, locus YOR290C, strain snf2, hits give low values 1.02 | S. cerevisiae deletion strains, locus YOR316C, strain cot1, hits give low values 1.01 | S. cerevisiae deletion strains, locus YPL051W, strain arl3, hits give low values 1.03 | S. cerevisiae deletion strains, locus YPL078C, strain atp4, hits give low values 1.03 | S. cerevisiae deletion strains, locus YPL106C, strain sse1, hits give low values 0.984 | S. cerevisiae deletion strains, locus YPL240C, strain hsp82, hits give low values 1.01 | S. cerevisiae deletion strains, locus YPL241C, strain CIN2, hits give low values 1.01 | S. cerevisiae deletion strains, locus YPL256C, strain CLN2, hits give low values 0.954 | S. cerevisiae deletion strains, locus YPR119W, strain clb2, hits give low values 0.993 | S. cerevisiae deletion strains, locus YPR141C, strain kar3, hits give low values 0.99 | S. cerevisiae deletion strains, locus YPR163C, strain tif3, hits give low values 1 | S. cerevisiae deletion strains, locus YPR167C, strain met16, hits give low values 0.996 | S. cerevisiae deletion strains, strain wtn01, hits give low values 0.995 | S. cerevisiae strains, strain wild type, hits give low values 1
